Screens as filed in PubChem BioAssay.
FLuc counter – counter-screen for miR-21 project: firefly luciferase inhibitors or activators | P08659 | purified FLuc, Km substrates, luminescence inhibition | Potency, µM (doses to about 57.5 µM), inactives show at the highest dose activity change, negative = inhibition, usual class: inhibitors | 6.9% of 360,000 active | AID 588342;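 note: plate controls were vehicle for no effect and reference inhibitor for full effect; nearly all actives have a fitted effect of over 55% in size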
Target sequence (P08659 whole entry, looked up): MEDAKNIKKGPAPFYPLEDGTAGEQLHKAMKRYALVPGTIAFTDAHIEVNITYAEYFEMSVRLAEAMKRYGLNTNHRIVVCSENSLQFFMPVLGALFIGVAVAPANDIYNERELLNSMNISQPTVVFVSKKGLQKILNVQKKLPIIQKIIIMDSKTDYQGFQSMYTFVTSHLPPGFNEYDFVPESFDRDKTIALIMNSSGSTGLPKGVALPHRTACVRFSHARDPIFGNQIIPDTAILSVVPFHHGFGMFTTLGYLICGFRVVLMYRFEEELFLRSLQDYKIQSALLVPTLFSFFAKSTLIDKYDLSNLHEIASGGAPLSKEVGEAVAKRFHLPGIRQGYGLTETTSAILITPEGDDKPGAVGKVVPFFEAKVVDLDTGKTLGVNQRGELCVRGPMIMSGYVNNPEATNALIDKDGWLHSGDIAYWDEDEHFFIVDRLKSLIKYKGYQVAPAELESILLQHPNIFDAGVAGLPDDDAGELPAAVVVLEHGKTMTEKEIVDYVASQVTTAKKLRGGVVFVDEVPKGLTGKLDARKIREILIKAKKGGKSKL
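Purified P. pyralis luciferase, 10 nM final, with Km-level 10 uM D-luciferin and 10 uM ATP in 50 mM Tris acetate pH 7.5, 10 mM Mg acetate, 0.01% Tween-20, 0.05% BSA; 6-point qHTS titration about 60 µM downward; luminescence read.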
Rab9 promoter act – Rab9 promoter activation; Huh7 Rab9 promoter-luciferase reporter, luminescence, 24 h; Potency, µM (top dose mostly 9.22 µM), inactives show at the highest dose activation, negative = inhibition, usual class: activators; 2.8% of 320,000 active; AID 485297; note: % of control where 0% means no effect; nearly all actives have a fitted effect of over 60% in size
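Huh7 reporter line, Rab9 promoter upstream of luciferase. Compound exposure 24 h at 37 °C in reduced-serum medium with 10% FBS. Read-out: luminescence.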
NPC1 promoter act – activates the NPC1 promoter | Huh7 NPC1 promoter luciferase reporter, 24 h | Potency, µM (series often up to 9.22 µM), for inactives: at the highest dose activation, hits mostly activators | 2.4% of 320,000 active | AID 485313; note: % of control where 0% means no effect; nearly all actives have a fitted effect of over 60% in size
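Quantitative HTS used a cell-based reporter: Huh7 cells stably bearing the NPC1 promoter upstream of luciferase were treated with compounds for 24 h, and promoter activation was read as luminescence.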
SMN2 splice up – SMN2 splice variant enhancement | HEK293 SMN2-luciferase splicing reporter, luminescence, 30-36 h | Potency, µM (highest dose often 46.1 µM), for the others: at the top dose activity change, positive = activation, usual class: activators | 2.8% of 210,000 active | AID 1458; note: % of control where 0% means no effect; nearly all actives have a fitted effect of over 55% in size
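qHTS luciferase splicing reporter: luminescence rises when SMN2 exon 7 is included in transfected HEK293 cells. Compound exposure lasted 30-36 h at 37C, with 4.5 mM final sodium butyrate as control, followed by a ONE-Glo read.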
ELG1 genotoxic – genotoxicity induction in ELG1-luciferase HEK293T cells; 1.3% of 330,000 active; Potency, µM (titrated, usually from 46 µM), without a hit: top-dose activity change, positive = activation, usual class: activators; AID 504466; HEK293T ELG1-luciferase reporter, luminescence, 16 h; note: % of control where 0% means no effect; nearly all actives have a fitted effect of over 60% in size
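Step 1: seed 2,000 HEK293T ELG1-luciferase cells per well. Step 2: add compound or DMSO, incubate 16 hr at 37 °C. Step 3: ONE-Glo, 30 min at room temperature, read luminescence.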
KinaseGlo FLuc – Kinase-Glo luciferase inhibition (counter-screen) | Q27757 | Kinase-Glo luciferase, ATP luminescence, 8 min | Potency, µM (highest dose often 38.3 µM), inactives show at the top dose activity change, negative = inhibition, actives largely listed as inhibitors | 0.28% of 200,000 active; note: % is set by controls: 0 for no effect and ±100 for the full control effect; nearly all actives have a fitted effect of over 60% in size
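Substrate mix (final 50 mM imidazole pH 7.2, 50 mM KCl, 7 mM MgCl2, 10 uM ATP, 0.01% Tween 20, 0.05% BSA) plus pin-tool compound, then Kinase-Glo detection mix; 8 min ambient, luminescence read.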
* = called active by the depositor; u = inconclusive; x = no result given; [ ] = remark or other dose. In the library only some 7.5% were active in any assay of this set; here they are far more common. Calls come from the whole dose curve; as a rule, active = well fitted curve in the direction sought with a large enough effect; inconclusive = small, poorly fitted or top-dose-only effect, or another doubt; inactive = no such curve, though single readings can be large; an effect the other way counts as inactive or inconclusive. Potency is the fitted concentration of half-maximal effect.

SMILES	FLuc counter	Rab9 promoter act	NPC1 promoter act	SMN2 splice up	ELG1 genotoxic	KinaseGlo FLuc
CSc1nc(-c2ccc(Cl)cc2)nn1C(=O)c1ccccc1	10.7µM*	u	24.7%	x	17.1%	x
COc1ccccc1CNC(=O)COC(=O)c1nccnc1N	5.3%	12.0%	-42.6%	x	3.1%	x
COc1ccc([N+](=O)[O-])cc1NC(=O)c1csc(C)c1	2.69µM*	0.2%	15.6%	x	-1.8%	x
CCOc1ccc(N=C(NN)c2ccc3ccccc3n2)cc1	10.7µM*	u	28.7%	14.7%	u	-0.9%
Cn1ncc(Cl)c1C(=O)NC(=S)Nc1sc2c(c1C#N)CCCCC2	12µM*	4.8%	19.2%	-17.1%	1.1%	-0.3%
CCOc1ccc(NC(=O)CC2CC(C)(C)OC2=O)cc1 (centres undefined)	-1.7%	1.0%	0.4%	-2.8%	1.5%	-4.4%
CCOCC(O)CNC(=O)c1ccc2nc(Cc3ccc(OC)c(OC)c3)oc2c1 (centres undefined)	-4.2%	-2.7%	u	x	1.5%	x
CCCC(=O)NC1CC(=O)N(c2ccc3c(c2)OCCO3)C1 (centres undefined)	-1.6%	x	x	x	x	x
O=S(=O)(Cc1ccccc1)c1ccccc1-c1nnc(-c2ccccc2)o1	4.4%	-2.3%	-0.9%	-3.1%	0.2%	8.6%
COc1ccc(NCc2nc3ccccc3n2CCOc2ccccc2)cc1	13.5µM*	u	u	u	20.6µM*	-2.3%
Cc1nc(NC(=O)/C=C/c2ccc(Cl)cc2Cl)sc1C(=O)N(C)C	u	-4.4%	-3.1%	15.0%	5.5%	3.2%
Cc1cccc(N2CCN(S(=O)(=O)c3ccc4c(c3)CCCN4C(=O)C3CCC3)CC2C)c1 (centres undefined)	0.7%	-4.2%	-5.4%	x	-1.2%	x
CCn1nc(C)c(/C=N/NC(=O)c2c[nH]c3ccccc23)c1C	u	3.55µM*	u	17.8µM*	u	-4.1%
COc1ccc(/C=C/c2ccccc2)cc1[C@H]1[C@@H]2C=CCC[C@@]2(C)C(=O)N1Cc1ccccc1	13.5µM*	-0.2%	0.1%	x	-1.0%	x
CC(C)c1ccc(NC(=S)N2CCN(C)CC2)cc1	u	26.5%	20.1%	x	u	x
CCc1ccc(C(=O)Nc2nnn(CC)n2)cc1	4.26µM*	0.501µM*	2µM*	0.501µM*	1.64µM*	u
COc1ccc2oc(=N)c(C(=O)Nc3ccc(Cl)cc3)cc2c1	-9.6%	26.1%	u	x	1.1%	x
COc1cccc(-c2nnc(NC(C)=O)o2)c1	-18.6%	5.3%	-0.8%	x	3.5%	x
NC(=O)C1CCN(c2nc(-c3ccccc3-c3ccccc3)cs2)CC1	2.6%	-0.8%	-2.7%	x	2.4%	x
O=C(/C=C/c1ccc2ccccc2n1)c1cc(Cl)ccc1O	4.78µM*	-2.0%	9.0%	x	11.3%	x
Cc1cccc(CCNC(=O)c2cccc(N3CCCC3=O)c2)c1	10.7µM*	2.51µM*	1.41µM*	x	u	x
COc1ccc(N=Cc2c[nH][nH]c2=O)cc1	-15.4%	0.8%[1.84 µM]	2.3%	-7.2%	3.4%	-6.3%
CC(=O)Nc1ccc(C(=O)OCC(=O)c2cccc([N+](=O)[O-])c2)cc1	0.7%	-6.9%	1.9%	-4.3%	0.9%	2.9%
OCC1CCCN(C(=S)Nc2ccc(Nc3ccccc3)cc2)C1 (centres undefined)	9.53µM*	2µM*	u	u	u	-1.1%
Cc1nn(CC(=O)N2CCC(C)CC2)c(=O)c2cc3occc3n12	-0.9%	x	x	1.2%	x	x
SMILES	FLuc counter	Rab9 promoter act	NPC1 promoter act	SMN2 splice up	ELG1 genotoxic	KinaseGlo FLuc
Fc1ccc(CNc2ncnc3c2cnn3-c2ccccc2)cc1	u	x	x	-17.1%	x	-2.6%
CC1(C)OC2CC(=O)OCC23C1CC(=O)C1(C)C3CC[C@@]2(C)[C@H](c3ccoc3)OC(=O)C3OC312 (some centres undefined)	x	x	x	x	x	1.4%[39.9 µM]
COc1ccc(/C=N/Nc2ccccn2)cc1O	6.75µM*	u	u	x	u	x
Cc1ccc(S(=O)(=O)N2CCC(C(=O)Nc3nnc(C)s3)CC2)cc1	-1.1%	-1.2%	1.3%	x	-1.9%	x
COc1cccc(OC)c1C(=O)Nc1ccc2c(c1)OCCO2	-0.7%	-10.7%	-1.6%	0.6%	-1.2%	13.0%
Cc1ccc(NC(=O)c2cnccn2)nc1	9.53µM*	9.8%	22.9%	x	0.0%	x
CC(C)(C)c1ccc(/C=N/N2C(=O)CSC2=S)cc1	16.9µM*	16.2%	11.6%	x	7.3%	x
